Source: PubChem BioAssay (Tox21)
Several values for one entry are separate records, joined by “and”; a condition that tells them apart may be missing. Equal values may be shown once. Records with an inconclusive call do not appear. Where a structure was tested more than once in an assay, its records may differ in their call. Activity calls are given as the source filed them. Unless noted, the call rests on the fitted dose curve; in most records, active means well fitted curve in the direction sought with a large enough effect in the repeat runs; inconclusive means weak or mixed curves; inactive means no such curve, though single readings can be large; an effect the other way counts as inactive or inconclusive.

Assays:
[1] = qHTS assay for small molecule agonists of the p53 signaling pathway (AID 651631; calls by dose curve; further: nearly all actives have a fitted effect of over 15% in size; further: potency means the concentration at half of the fitted maximal effect)
Procedure, shortened: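 Read-out is beta-lactamase FRET fluorescence measured 2 h after substrate addition at room temperature, in HCT-116 cells with a p53 response element-driven reporter exposed to compounds for 16 h at 37 °C.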

[2] = qHTS assay for small molecules that induce genotoxicity in human embryonic kidney cells expressing luciferase-tagged ATAD5 (AID 651632); further: nearly all actives have a fitted effect of over 15% in size; further: potency means the concentration at half of the fitted maximal effect
Procedure, shortened: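 Cells were seeded at 2,000 per well, dosed with compound, and incubated 16 hr at 37C in 5% CO2. Luciferase activity was then quantified after a 30 min room-temperature incubation with Amplite.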

[3] = qHTS assay for small molecule agonists of the p53 signaling pathway - cell viability (AID 651633; calls by dose curve; further: nearly all actives have a fitted effect of over 30% in size; further: potency means the concentration at half of the fitted maximal effect)
Procedure, shortened: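 Viability counter-read: CellTiter-Glo luminescence (30 min, room temperature) in the same p53RE-bla plates. These plates had been exposed to compounds for 16 h at 37 C.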

[4] = qHTS assay for small molecules that induce genotoxicity in human embryonic kidney cells expressing luciferase-tagged ATAD5 - cell viability (AID 651634; calls by dose curve; further: nearly all actives have a fitted effect of over 25% in size; further: potency means the concentration at half of the fitted maximal effect)
Procedure, shortened: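 Cells (HEK293T, luciferase-tagged ATAD5) are seeded at 2,000 per well, dosed with compound or DMSO vehicle, and incubated 15.5 hr at 37C and 5% CO2. CellTiter-Fluor is added for 30 min before fluorescence is measured.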

[5] = qHTS assay for small molecule disruptors of the mitochondrial membrane potential - cell viability (AID 720634; calls by dose curve; further: nearly all actives have a fitted effect of over 20% in size; further: potency means the concentration at half of the fitted maximal effect)
Procedure, shortened: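 Cytotoxicity was measured by ATP quantitation in HepG2 wells that had first been treated with compound for 1 hr and stained with m-MPI dye; CellTiter-Glo incubation was 30 min at room temperature.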

[6] = qHTS assay for small molecule disruptors of the mitochondrial membrane potential (AID 720635); further: potency means the concentration at half of the fitted maximal effect
Procedure, shortened: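 Mitochondrial membrane potential tracked with Mito-MPS dye, red aggregates (ex 540/em 590 nm) against green monomers (ex 490/em 535 nm). Compound treatment 1 hr at 37C, dye 30 min in HepG2.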

[7] = qHTS assay to test for compound auto fluorescence at 590 nm (red) in HepG2 cells (AID 720674)
Procedure, shortened: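 We screened compounds on adherent HepG2 cells, incubating them for an hour at 37 C in 5% CO2 before reading emission at 590 nm under 540 nm excitation; values reflect equivalence to Rose Bengal sodium fluorescence.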

[8] = qHTS assay to test for compound auto fluorescence at 535 nm (green) in HepG2 cells (AID 720675)
[9] = qHTS assay to test for compound auto fluorescence at 460 nm (blue) in HEK293 cells (AID 720678)
Procedure, shortened: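 Intrinsic compound fluorescence is recorded in live HEK293 cultures after overnight incubation at 37C, 5% CO2, using excitation 405 nm and emission 460 nm. Values are referenced to triamterene.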

[10] = qHTS assay to test for compound auto fluorescence at 590 nm (red) in HEK293 cells (AID 720679)
Procedure, shortened: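 Red autofluorescence, HEK293 cells: 2,000 cells/well; attach 4-5 hr 37C; add 23 nL cpd or DMSO; incubate o/n 37C 5% CO2; read Ex540/Em590; Rose Bengal sodium reference.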

Measured: Potency

CN1C(=O)c2ccc([N+](=O)[O-])cc2C1=O
active: [6] 61.1 µM
inactive: all other assays above

Nc1nc2ccccc2[nH]1
not listed: [8]
inactive: all other assays above

CCC[C@H](N[C@@H](C)C(=O)N1[C@H](C(=O)O)C[C@@H]2CCCC[C@@H]21)C(=O)OCC
inactive: all assays above

C=C(C)C1CC=C(C)C(OC(C)=O)C1 (configuration not stated)
not listed: [6]
inactive: all other assays above

O=c1n(CC2CO2)c(=O)n(CC2CO2)c(=O)n1CC1CO1 (configuration not stated)
active: [1] 13.3 µM and 8.58 µM and 8.63 µM | [2] 23.7 µM and 24.2 µM and 54.5 µM
inactive: all other assays above

Nc1cc(Cl)c(-c2cc(Cl)c(N)cc2Cl)cc1Cl
active: [1] 68.5 µM and 68.6 µM | [2] 13.7 µM | [3] 61.1 µM and 54.5 µM | [4] 30.6 µM | [5] 48.5 µM and 54.5 µM
inactive: [7] | [8] | [9] | [10]

CCN1CCCC1CNC(=O)c1cc(S(=O)(=O)CC)c(N)cc1OC (configuration not stated)
inactive: all assays above

CC(C)C(=O)c1c(C(C)C)nn2ccccc12
inactive: all assays above

Cc1cc(C2(c3cc(C)c(O)cc3C)OS(=O)(=O)c3ccccc32)c(C)cc1O
active: [4] 30.6 µM and 17.2 µM
not listed: [6]
inactive: all other assays above

CC(C)(O)CCC(C)(C)O
inactive: all assays above

C=C(C)C(=O)O
not listed: [6]
inactive: all other assays above

CC1COC(=O)O1 (configuration not stated)
not listed: [8]
inactive: all other assays above

O=C(O)c1cc(Cl)cc(Cl)c1
not listed: [8]
inactive: all other assays above

CC(=O)OCCOCCOCCOC(C)=O
not listed: [8]
inactive: all other assays above

O=C(O)CCc1ccccc1
not listed: [8]
inactive: all other assays above

CCC(CO)(CO)COCC(CC)(CO)CO
inactive: all assays above

Cc1occc(=O)c1OC(=O)C(C)C
inactive: all assays above

C=CC(=O)OCCCCCCCC
not listed: [8]
inactive: all other assays above

C/C=C/c1ccc(OCC)c(O)c1
active: [6] 48.6 µM
not listed: [8]
inactive: all other assays above

Cc1cccc(O)c1C
inactive: all assays above

CCCCC/C=C/CC1CC(=O)OC1=O (configuration not stated)
not listed: [6]
inactive: all other assays above

OCCOCCN1CCN(C(c2ccccc2)c2ccc(Cl)cc2)CC1 (configuration not stated)
inactive and 60.3 µM (active): [3]
not listed: [6]
inactive: all other assays above
